Measurements: PubChem BioAssay (EPA / NIEHS)
Results filed as inconclusive are left out. The source made the active and inactive calls. How the source made its calls: active means hit-call score of the fitted dose curve at least 0.9, where 1 is the maximum; inconclusive means response in the unintended direction; inactive means score below 0.9.

read-out: Cytochrome P450 2C19 (Homo sapiens) (UniProt P33261); experiment: CLD_CYP2C19_6hr: CellzDirect (CLD) Gene Expression Assay for xenobiotic metabolism (CYP2C19) at 6 hours (AID 2283678)
Procedure: CLD_6hr is a cell-based, multiplexed-readout assay that uses hepatocyte, a human liver primary cell, with measurements taken at 6 hours after chemical dosing in a 96-well plate.CLD_CYP2C19_6hr is one of 16 assay component(s) measured or calculated from the CLD_6hr assay. It is designed to make measurements of mRNA induction, a form of inducible reporter, as detected with chemiluminescence signals by Quantitative Nuclease Protection Assay (qNPA) technology.Data from the assay component CLD_CYP2C19_6hr was analyzed at the endpoint, CLD_CYP2C19_6hr, in the positive analysis fitting direction relative to DMSO as the negative control and baseline of activity. Using a type of inducible reporter, gain-of-signal activity can be used to understand changes in the reporter gene as they relate to the gene CYP2C19. Furthermore, this assay endpoint can be referred to as a primary readout. To generalize the intended target to other relatable targets, this assay endpoint is annotated to the cyp intended target family, where subfamily is xenobiotic metabolism.
Human hepatocyte cultures were treated daily for two consecutive days with fresh dosing solutions containing appropriate concentrations of the 320 ToxCast chemicals (chemical identities were blinded to CellzDirect and other ToxCast collaborators), vehicle control (0.2% DMSO), and positive control inducers as summarized in Table 1. Due to the large number of treatment groups and chemicals examined, the ToxCast chemicals were divided into two groups (spanning two independent cultures of hepatocytes from separate donor preparations (Hu778: ToxCast plates 1 and 2; Hu776: ToxCast plates 3 and 4). Each preparation of human hepatocyte cultures was treated with respective vehicle control, medium only control, set of six positive controls/reference chemicals for the five hepatic receptor pathways, and a subset of eight of the ToxCast chemicals (indoxacarb, pyrithiobac-sodium, norflurazon, cyhalofop-butyl, methomyl, thiram, acetochlor, and propiconazole). These replicate data, coupled with internal replicates designed within the blinded ToxCast chemical library, provided additional data to evaluate interindividual differences between hepatocyte preparations and their potential impact on chemical profiles.Cell morphology and integrity were evaluated using phase-contrast microscopy as an indicator of hepatocyte cell health (Tyson & Green, 1987). Cultures for each treatment group (i.e., media, vehicle [0.2% DMSO], positive control inducers [multiple concentrations], and the ToxCast chemicals [multiple concentrations]) were observed and cell morphology was assessed relative to vehicle control cultures at each harvest time point (0, 6, 24, or 48 h). […] Images were evaluated at the conclusion of the study to assess changes in cell integrity and account for the effects of chemical exposure on uncharacteristic changes in concentration-dependent gene expression profiles. The results from these determinations of apparent cytotoxicity were annotated (yes/no) alongside the corresponding qNPA data for reference.At the conclusion of each treatment period, hepatocyte cultures (96-well) were washed with 1 volume of HBSS, lysed by addition of 25 ul ArrayPlate lysis buffer (HTG, Tucson, AZ), and 70 ul/well of Denaturation Oil, denatured by incubation at 95C for 10 min, and frozen at approximately -70C until analysis by nuclease protection assay (qNPA) (Roberts et al., 2007). For qNPA analysis, cell lysates were thawed at 50C for approximately 30 min, qNPA probes were added, and samples were incubated at 95C for 10 min to begin the detection process by denaturing the target RNA, dissociating the duplexes and secondary structure hybridization. At the conclusion of the hybridization period, S1 nuclease reagent was added to each sample to digest all nonprotected nucleotides at 50C for 60-90 min. […]

Chain of Cytochrome P450 2C19 (Homo sapiens) (P33261 whole entry, looked up): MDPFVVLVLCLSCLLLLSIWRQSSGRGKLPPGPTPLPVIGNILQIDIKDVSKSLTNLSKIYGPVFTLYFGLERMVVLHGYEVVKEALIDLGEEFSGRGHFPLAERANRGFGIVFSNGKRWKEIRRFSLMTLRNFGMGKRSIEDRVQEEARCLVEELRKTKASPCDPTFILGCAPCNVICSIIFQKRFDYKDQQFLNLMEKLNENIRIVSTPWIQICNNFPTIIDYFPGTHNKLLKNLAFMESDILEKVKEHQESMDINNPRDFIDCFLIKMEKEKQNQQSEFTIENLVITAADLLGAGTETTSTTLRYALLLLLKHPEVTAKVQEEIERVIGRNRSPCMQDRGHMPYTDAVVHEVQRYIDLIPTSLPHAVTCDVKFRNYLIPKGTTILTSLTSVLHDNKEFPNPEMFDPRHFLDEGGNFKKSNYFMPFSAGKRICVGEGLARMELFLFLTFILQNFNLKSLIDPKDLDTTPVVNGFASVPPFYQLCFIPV

Row | Compound | outcome
1 | O=C(O)COc1nc(Cl)c(Cl)cc1Cl | inactive
2 | COP(N)(=O)SC (configuration not stated) | inactive
3 | CCON=C(CC)C1=C(O)CC(c2c(C)cc(C)cc2C)CC1=O (configuration not stated) | inactive
4 | COC(=O)C(C)Oc1ccc(Oc2ccc(Cl)cc2Cl)cc1 (configuration not stated) | inactive
5 | CC(C)C1(C)N=C(c2nc3ccccc3cc2C(=O)O)NC1=O (configuration not stated) | inactive
6 | CCCCOC(=O)c1ccccc1C(=O)OCCCC | inactive
7 | CCOP(=S)(OCC)SCn1c(=O)oc2cc(Cl)ccc21 | inactive
8 | Cc1ccc(-c2c(Cl)nc(C#N)n2S(=O)(=O)N(C)C)cc1 | inactive
9 | CS/C(C)=N/OC(=O)N(C)SN(C)C(=O)O/N=C(\C)SC | inactive
10 | COc1nc(C)nc(NC(=O)NS(=O)(=O)c2ccccc2CCC(F)(F)F)n1 | inactive
11 | CCOC(=O)C(Cl)Cc1cc(-n2nc(C)n(C(F)F)c2=O)c(F)cc1Cl (configuration not stated) | inactive
12 | Cc1cc(Cl)ccc1OCC(=O)O | inactive
13 | COc1nc(NC(C)C)nc(NC(C)C)n1 | inactive
14 | O=C(O)c1nc(Cl)ccc1Cl | inactive
15 | COC(=O)N(OC)c1ccccc1COc1ccn(-c2ccc(Cl)cc2)n1 | inactive
16 | COc1cnc(OC)n2nc(NS(=O)(=O)c3c(OCC(F)F)cccc3C(F)(F)F)nc12 | inactive
17 | CNC(=S)S | inactive
18 | CCc1nn(C)c(C(=O)NCc2ccc(C(C)(C)C)cc2)c1Cl | inactive
19 | COc1nc(C)nc(NC(=O)NS(=O)(=O)c2ccccc2Cl)n1 | inactive
20 | COC(=O)c1ccccc1C(=O)OC | inactive
21 | CCNc1nc(Cl)nc(NC(C)C)n1 | inactive
22 | CCCCNC(=O)n1c(NC(=O)OC)nc2ccccc21 | inactive
